Experimental data taken from PubChem BioAssay (EPA / NIEHS).
Calls of active or inactive are those of the source. Rule for the calls: active = hit-call score of the fitted dose curve at least 0.9, where 1 is the maximum; inactive = score below 0.9.

Tests used:
Conditions in all cases: mRNA level, 48 h; actives raise or lower the signal
[1] = read-out: Alpha-fetoprotein (AFP) gene, AFP (gene 174); assay: LTEA_HepaRG_AFP: Life Technologies and Expression Analysis (LTEA) Assay for Alpha-fetoprotein (AFP) gene using HepaRG (AID 2283472)
Method in brief: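 Human HepaRG cells plated 48 h, then switched to serum-free induction medium and exposed in duplicate for 48 h to 8-point half-log series from 100 uM in 0.5% DMSO. AFP mRNA by qRT-PCR, normalized to ACTB, GAPDH, POLR2A; bidirectional fit versus DMSO.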

[2] = read-out: BCL2L11 (gene 10018); assay: LTEA_HepaRG_BCL2L11: Life Technologies and Expression Analysis (LTEA) Assay for Bcl-2 (BCL2L11) gene using HepaRG (AID 2283473)
Method in brief: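 Read-out is BCL2L11 transcript level by qRT-PCR, normalized to three housekeeping genes and fitted bidirectionally against 0.5% DMSO vehicle. HepaRG cells received chemicals for 48 h in serum-free induction medium, 100 uM down in half-log dilutions.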

[3] = read-out: Apolipoprotein A-V (APOA5) gene, APOA5 (gene 116519); assay: LTEA_HepaRG_APOA5: Life Technologies and Expression Analysis (LTEA) Assay for Apolipoprotein A-V (APOA5) gene using HepaRG (AID 2283474)
Method in brief: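 Readout is APOA5 transcript level by qRT-PCR on Fluidigm dynamic arrays, normalized to three housekeeping genes. HepaRG cultures received chemicals for 48 h at up to 100 uM (half-log steps, 0.5% DMSO), with gain or loss scored relative to DMSO.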

[4] = read-out: Apoptosis regulator Bcl-2 (Homo sapiens) (UniProt P10415); assay: LTEA_HepaRG_BCL2: Life Technologies and Expression Analysis (LTEA) Assay for Bcl-2 gene using HepaRG (AID 2283475)
Method in brief: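 Differentiated HepaRG cells in serum-free induction medium were exposed for 48 h to eight half-log concentrations up to 100 uM in 0.5% DMSO, in duplicate. BCL2 mRNA was quantified by TaqMan qRT-PCR normalised to ACTB, GAPDH and POLR2A, with bidirectional fitting versus DMSO.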

[5] = read-out: Bcl-2 (BID) gene, BID (gene 637); assay: LTEA_HepaRG_BID: Life Technologies and Expression Analysis (LTEA) Assay for Bcl-2 (BID) gene using HepaRG (AID 2283476)
Method in brief: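 Differentiated HepaRG cells in serum-free induction medium were exposed in duplicate for 48 h to eight half-log concentrations up to 100 uM in 0.5% DMSO. BID mRNA was quantified by qRT-PCR, normalized to ACTB, GAPDH and POLR2A.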

[6] = read-out: Caspase-3 (Homo sapiens) (UniProt P42574); assay: LTEA_HepaRG_CASP3: Life Technologies and Expression Analysis (LTEA) Assay for cysteine-aspartic acid protease (CASP3) using HepaRG (AID 2283477)
Method in brief: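 Read-out is CASP3 mRNA level by TaqMan qRT-PCR in human HepaRG cells after 48 h chemical exposure. Eight half-log concentrations topping at 100 uM were tested in 0.5% DMSO; gain or loss was fitted relative to DMSO.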

[7] = read-out: Cytochrome P450 (CYP1A2), CYP1A2 (gene 1544); assay: LTEA_HepaRG_CYP1A2: Life Technologies and Expression Analysis (LTEA) Assay for Cytochrome P450 (CYP1A2) using HepaRG (AID 2283479)
Method in brief: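 CYP1A2 transcript induction or loss, quantified by Fluidigm qRT-PCR against three housekeeping genes, was fitted bidirectionally against 0.5% DMSO controls. Human HepaRG cells received eight half-log concentrations from 100 uM over 48 h.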

[8] = read-out: cysteine-aspartic acid protease (CASP8), CASP8 (gene 841); assay: LTEA_HepaRG_CASP8: Life Technologies and Expression Analysis (LTEA) Assay for cysteine-aspartic acid protease (CASP8) using HepaRG (AID 2283480)
Method in brief: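 Differentiated human HepaRG cells, plated 48 h then switched to serum-free induction medium, were exposed in duplicate for 48 h to 8 half-log concentrations up to 100 uM in 0.5% DMSO. CASP8 mRNA was quantified by qRT-PCR, normalized to ACTB/GAPDH/POLR2A.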

[9] = read-out: CYP2C8 (gene 1558); assay: LTEA_HepaRG_CYP2C8: Life Technologies and Expression Analysis (LTEA) Assay for CYP2C8 using HepaRG (AID 2283483)
Method in brief: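 Differentiated human HepaRG cells were exposed for 48 h in serum-free induction medium to eight half-log concentrations up to 100 uM in 0.5% DMSO, in duplicate. CYP2C8 mRNA was measured by TaqMan qRT-PCR, normalized to ACTB, GAPDH and POLR2A, and fitted bidirectionally against DMSO.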

[10] = read-out: CYP2C9 (gene 1559); assay: LTEA_HepaRG_CYP2C9: Life Technologies and Expression Analysis (LTEA) Assay for CYP2C9 using HepaRG (AID 2283484)
Method in brief: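 Differentiated human HepaRG cells were exposed 48 h in serum-free induction medium to eight half-log concentrations up to 100 uM in 0.5% DMSO. CYP2C9 mRNA was measured by qRT-PCR, normalized to ACTB, GAPDH and POLR2A, and fitted bidirectionally against DMSO.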

[11] = read-out: CYP2E1 (gene 1571); assay: LTEA_HepaRG_CYP2E1: Life Technologies and Expression Analysis (LTEA) Assay for CYP2E1 using HepaRG (AID 2283485)
Method in brief: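 HepaRG cells in serum-free induction medium exposed 48 h to test chemicals, 8 half-log concentrations up to 100 uM in 0.5% DMSO, duplicate. CYP2E1 mRNA by qRT-PCR, normalized to ACTB, GAPDH, POLR2A; bidirectional fit versus DMSO.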

[12] = read-out: CYP4A11 (gene 1579); assay: LTEA_HepaRG_CYP4A11: Life Technologies and Expression Analysis (LTEA) Assay for CYP4A11 using HepaRG (AID 2283486)
Method in brief: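 HepaRG, 48 h chem exposure, 8 conc (100 uM top, half-log), 0.5% DMSO vehicle; qRT-PCR readout, housekeeping-gene normalized; bidirectional curve fit vs DMSO baseline.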

[13] = read-out: Cytochrome P450 3A4 (Homo sapiens) (UniProt P08684); assay: LTEA_HepaRG_CYP3A4: Life Technologies and Expression Analysis (LTEA) Assay for CYP3A4 using HepaRG (AID 2283487)
Method in brief: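 In a human hepatic line (HepaRG), duplicate wells were treated 48 h with up to 100 uM chemical in half-log dilutions. Endpoint: CYP3A4 mRNA induction or loss relative to 0.5% DMSO vehicle, by qRT-PCR.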

[14] = read-out: Pro-epidermal growth factor (Homo sapiens) (UniProt P01133); assay: LTEA_HepaRG_EGF: Life Technologies and Expression Analysis (LTEA) Assay for Epidermal growth factor (EGF) using HepaRG (AID 2283489)
Method in brief: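 HepaRG, 48 h dosing, 100 uM top, half-log x8, 0.5% DMSO. Readout: TaqMan qRT-PCR (Fluidigm array), housekeeping-normalized. Gain or loss of signal fit vs DMSO.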

[15] = read-out: Ezrin (EZR), EZR (gene 7430); assay: LTEA_HepaRG_EZR: Life Technologies and Expression Analysis (LTEA) Assay for Ezrin (EZR) using HepaRG (AID 2283491)
Method in brief: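 Gain or loss of EZR mRNA is scored relative to 0.5% DMSO in human HepaRG cultures treated 48 h with test chemicals in duplicate, eight half-log concentrations from 100 uM.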

[16] = read-out: Cytochrome P450 2C19 (Homo sapiens) (UniProt P33261); assay: LTEA_HepaRG_CYP2C19: Life Technologies and Expression Analysis (LTEA) Assay for CYP2C19 using HepaRG (AID 2283482)
Method in brief: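 Transcript levels of CYP2C19 were quantified by qRT-PCR after HepaRG cells were treated for 48 hours with test chemicals up to 100 uM (eight half-log concentrations, 0.5% DMSO vehicle). Gain or loss of signal was fitted relative to DMSO.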

[17] = read-out: Early growth response protein 1 (EGR1) transcription factor, EGR1 (gene 1958); assay: LTEA_HepaRG_EGR1: Life Technologies and Expression Analysis (LTEA) Assay for Early growth response protein 1 (EGR1) transcription factor using HepaRG (AID 2283490)
Method in brief: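 Differentiated human HepaRG cells in serum-free induction medium were exposed in duplicate for 48 h to eight concentrations (top 100 uM, half-log steps) in 0.5% DMSO. EGR1 mRNA was quantified by qRT-PCR, normalized to ACTB, GAPDH and POLR2A, and fitted bidirectionally versus DMSO.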

[18] = read-out: Cytochrome P450 (CYP24A1), CYP24A1 (gene 1591); assay: LTEA_HepaRG_CYP24A1: Life Technologies and Expression Analysis (LTEA) Assay for Cytochrome P450 (CYP24A1) using HepaRG (AID 2283478)
Method in brief: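 HepaRG, 48 h chemical exposure, 8-pt half-log CRC from 100 uM, 0.5% DMSO vehicle, duplicates. Endpoint: CYP24A1 mRNA by Fluidigm TaqMan qRT-PCR, normalized ACTB/GAPDH/POLR2A; gain/loss fit vs DMSO.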

[19] = read-out: Cytochrome P450 (CYP2B6), CYP2B6 (gene 1555); assay: LTEA_HepaRG_CYP2B6: Life Technologies and Expression Analysis (LTEA) Assay for Cytochrome P450 (CYP2B6) using HepaRG (AID 2283481)
Method in brief: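 HepaRG cells plated 48 h, switched to serum-free induction medium, then dosed 48 h (8 points, half-log from 100 uM, 0.5% DMSO). RNA isolated; CYP2B6 expression measured by qRT-PCR; gain or loss fitted relative to DMSO.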

[20] = read-out: DNA damage-inducible transcript 3 (DDIT3), DDIT3 (gene 1649); assay: LTEA_HepaRG_DDIT3: Life Technologies and Expression Analysis (LTEA) Assay for DNA damage-inducible transcript 3 (DDIT3) using HepaRG (AID 2283488)
Method in brief: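 Differentiated human HepaRG cells in serum-free induction medium were exposed in duplicate for 48 h to 8 concentrations (top 100 uM, half-log steps, 0.5% DMSO). DDIT3 mRNA measured by TaqMan qRT-PCR, normalized to ACTB/GAPDH/POLR2A; bidirectional fit versus DMSO.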

Measured: AC50

Chain of Cytochrome P450 3A4 (Homo sapiens) (P08684 whole entry, looked up): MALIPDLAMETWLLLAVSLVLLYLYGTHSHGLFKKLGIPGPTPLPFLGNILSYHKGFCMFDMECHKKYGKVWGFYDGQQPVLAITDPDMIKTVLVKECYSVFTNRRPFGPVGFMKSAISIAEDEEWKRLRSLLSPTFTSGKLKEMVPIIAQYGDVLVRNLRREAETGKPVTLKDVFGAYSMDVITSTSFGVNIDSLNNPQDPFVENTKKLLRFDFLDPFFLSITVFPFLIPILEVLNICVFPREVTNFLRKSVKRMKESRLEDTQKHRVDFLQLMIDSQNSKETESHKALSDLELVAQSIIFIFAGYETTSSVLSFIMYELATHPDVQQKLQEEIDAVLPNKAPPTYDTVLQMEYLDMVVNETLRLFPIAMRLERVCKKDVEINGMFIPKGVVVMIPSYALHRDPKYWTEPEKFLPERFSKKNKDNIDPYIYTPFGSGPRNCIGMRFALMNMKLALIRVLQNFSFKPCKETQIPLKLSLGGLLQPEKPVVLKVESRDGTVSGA
Chain of Apoptosis regulator Bcl-2 (Homo sapiens) (P10415 whole entry, looked up): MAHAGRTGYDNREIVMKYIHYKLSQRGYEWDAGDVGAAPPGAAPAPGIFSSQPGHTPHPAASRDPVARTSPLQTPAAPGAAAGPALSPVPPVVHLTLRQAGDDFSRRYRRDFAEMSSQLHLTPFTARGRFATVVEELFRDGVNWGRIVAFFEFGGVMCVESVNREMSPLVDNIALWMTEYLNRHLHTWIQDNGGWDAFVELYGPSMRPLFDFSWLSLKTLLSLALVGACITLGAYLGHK
Chain of Cytochrome P450 2C19 (Homo sapiens) (P33261 whole entry, looked up): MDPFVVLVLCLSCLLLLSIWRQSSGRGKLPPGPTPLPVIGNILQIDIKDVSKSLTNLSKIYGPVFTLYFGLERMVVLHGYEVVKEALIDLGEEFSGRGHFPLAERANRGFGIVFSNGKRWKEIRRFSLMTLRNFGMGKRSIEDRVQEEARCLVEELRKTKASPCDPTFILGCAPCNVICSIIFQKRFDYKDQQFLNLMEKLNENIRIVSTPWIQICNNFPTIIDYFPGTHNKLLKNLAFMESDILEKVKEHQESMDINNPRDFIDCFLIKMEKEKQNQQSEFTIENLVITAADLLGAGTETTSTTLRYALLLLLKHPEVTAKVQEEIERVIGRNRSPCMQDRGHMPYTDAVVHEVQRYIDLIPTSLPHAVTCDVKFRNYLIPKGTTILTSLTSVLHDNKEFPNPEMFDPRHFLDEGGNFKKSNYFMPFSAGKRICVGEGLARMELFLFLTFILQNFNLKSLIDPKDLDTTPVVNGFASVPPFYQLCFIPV
Chain of Caspase-3 (Homo sapiens) (P42574 whole entry, looked up): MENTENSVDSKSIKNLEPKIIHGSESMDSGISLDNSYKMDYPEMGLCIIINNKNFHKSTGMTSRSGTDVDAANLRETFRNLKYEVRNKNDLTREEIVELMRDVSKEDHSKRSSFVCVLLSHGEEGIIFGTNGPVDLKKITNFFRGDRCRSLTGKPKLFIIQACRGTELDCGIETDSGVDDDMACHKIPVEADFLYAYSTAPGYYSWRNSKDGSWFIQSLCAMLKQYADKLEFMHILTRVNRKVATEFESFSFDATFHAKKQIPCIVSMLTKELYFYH

c1ccc(C2CO2)cc1 (stereo not given)
not listed: [16] | [17] | [18] | [19] | [20]
inactive: all other assays above

CC(C)(C)C(O)(CCc1ccc(Cl)cc1)Cn1cncn1 (stereo not given)
inactive: [2] | [5] | [6] | [8] | [14] | [15]
active: [1] 62.2 µM | [3] 79.4 µM | [4] 79 µM | [7] 2.92 µM | [16] 12.1 µM | [9] 11.4 µM | [10] 85.9 µM | [11] 50 µM | [12] 55.2 µM | [13] 2.86 µM | [17] 90.1 µM

Nc1ccc([N+](=O)[O-])cc1
active: [7] 39.3 µM
not listed: [4]
inactive: all other assays above

OCCCBr
not listed: [16] | [17] | [18] | [19]
inactive: all other assays above

CCCCCOC(=O)c1ccccc1C(=O)OCCCCC
active: [12] 50 µM
not listed: [4] | [20]
inactive: all other assays above

Nc1ccc(Cl)cc1N
active: [1] 22.5 µM | [2] 18.9 µM | [3] 16.2 µM | [7] 0.811 µM | [19] 21.6 µM | [9] 25.1 µM | [10] 24.6 µM | [11] 19.5 µM | [12] 23.2 µM | [13] 19.7 µM | [20] 50 µM | [17] 12.9 µM
inactive: [5] | [6] | [18] | [8] | [14] | [15]

CCC[CH2][Sn]([Cl])([CH2]CCC)[CH2]CCC
active: [1] 0.59 µM | [2] 11.7 µM | [3] 2.03 µM | [7] 1.58 µM | [19] 2.53 µM | [16] 1.37 µM | [9] 2.42 µM | [10] 2.23 µM | [11] 0.505 µM | [13] 2.27 µM | [17] 50 µM
inactive: [5] | [6] | [18] | [8] | [12] | [15]

C1=Cc2cccc3cccc1c23
active: [7] 24.9 µM | [19] 37.8 µM
not listed: [4] | [11] | [17]
inactive: all other assays above

Clc1ccc(C(c2ccc(Cl)cc2)C(Cl)Cl)cc1
active: [1] 14 µM | [3] 60.5 µM | [16] 7.66 µM | [9] 12.7 µM | [11] 52.5 µM | [12] 50 µM | [13] 10 µM
not listed: [17] | [18] | [19]
inactive: all other assays above

Nc1ccc(Cc2ccc(N)cc2)cc1
active: [7] 31.3 µM | [19] 11.5 µM | [10] 20 µM
not listed: [4] | [16] | [17]
inactive: all other assays above

CCOC(=O)[C@]1(c2ccccc2)Oc2ccccc2[C@@H]1N
active: [3] 83.3 µM | [7] 15.8 µM | [19] 81.9 µM | [16] 78.2 µM | [10] 74.3 µM | [11] 75.2 µM | [12] 79.7 µM | [13] 80 µM | [14] 75.6 µM
not listed: [4] | [20]
inactive: all other assays above

c1ccc(NNc2ccccc2)cc1
active: [7] 32.7 µM
not listed: [18] | [19]
inactive: all other assays above

Clc1ccc(C(c2ccc(Cl)cc2)C(Cl)(Cl)Cl)cc1
active: [1] 50 µM | [3] 50 µM | [19] 1.14 µM | [16] 2.78 µM | [9] 12.5 µM | [10] 0.549 µM | [11] 50 µM | [12] 50 µM | [15] 50 µM
inactive: [2] | [5] | [6] | [18] | [7] | [8] | [14]

[As]#[In]
active: [19] 39 µM
not listed: [4] | [11] | [16] | [17]
inactive: all other assays above

CC(C)(OOC(C)(C)c1ccccc1)c1ccccc1
active: [19] 7.24 µM | [9] 25.4 µM | [11] 35.1 µM | [13] 23.9 µM
not listed: [16] | [17] | [18] | [20]
inactive: all other assays above
